In all, about 350,000 compounds went through this assay and about 700 (0.2%) were called active. No cut-off for these calls is given here. Shown is part of a subset that was picked to be rich in actives.
These molecules were tested against RecQ-like DNA helicase BLM (Homo sapiens) (UniProt P54132) (assay: qHTS Assay for Inhibitors of Bloom's syndrome helicase (BLM).).
Type: functional

Chain of RecQ-like DNA helicase BLM (Homo sapiens) (P54132 whole entry): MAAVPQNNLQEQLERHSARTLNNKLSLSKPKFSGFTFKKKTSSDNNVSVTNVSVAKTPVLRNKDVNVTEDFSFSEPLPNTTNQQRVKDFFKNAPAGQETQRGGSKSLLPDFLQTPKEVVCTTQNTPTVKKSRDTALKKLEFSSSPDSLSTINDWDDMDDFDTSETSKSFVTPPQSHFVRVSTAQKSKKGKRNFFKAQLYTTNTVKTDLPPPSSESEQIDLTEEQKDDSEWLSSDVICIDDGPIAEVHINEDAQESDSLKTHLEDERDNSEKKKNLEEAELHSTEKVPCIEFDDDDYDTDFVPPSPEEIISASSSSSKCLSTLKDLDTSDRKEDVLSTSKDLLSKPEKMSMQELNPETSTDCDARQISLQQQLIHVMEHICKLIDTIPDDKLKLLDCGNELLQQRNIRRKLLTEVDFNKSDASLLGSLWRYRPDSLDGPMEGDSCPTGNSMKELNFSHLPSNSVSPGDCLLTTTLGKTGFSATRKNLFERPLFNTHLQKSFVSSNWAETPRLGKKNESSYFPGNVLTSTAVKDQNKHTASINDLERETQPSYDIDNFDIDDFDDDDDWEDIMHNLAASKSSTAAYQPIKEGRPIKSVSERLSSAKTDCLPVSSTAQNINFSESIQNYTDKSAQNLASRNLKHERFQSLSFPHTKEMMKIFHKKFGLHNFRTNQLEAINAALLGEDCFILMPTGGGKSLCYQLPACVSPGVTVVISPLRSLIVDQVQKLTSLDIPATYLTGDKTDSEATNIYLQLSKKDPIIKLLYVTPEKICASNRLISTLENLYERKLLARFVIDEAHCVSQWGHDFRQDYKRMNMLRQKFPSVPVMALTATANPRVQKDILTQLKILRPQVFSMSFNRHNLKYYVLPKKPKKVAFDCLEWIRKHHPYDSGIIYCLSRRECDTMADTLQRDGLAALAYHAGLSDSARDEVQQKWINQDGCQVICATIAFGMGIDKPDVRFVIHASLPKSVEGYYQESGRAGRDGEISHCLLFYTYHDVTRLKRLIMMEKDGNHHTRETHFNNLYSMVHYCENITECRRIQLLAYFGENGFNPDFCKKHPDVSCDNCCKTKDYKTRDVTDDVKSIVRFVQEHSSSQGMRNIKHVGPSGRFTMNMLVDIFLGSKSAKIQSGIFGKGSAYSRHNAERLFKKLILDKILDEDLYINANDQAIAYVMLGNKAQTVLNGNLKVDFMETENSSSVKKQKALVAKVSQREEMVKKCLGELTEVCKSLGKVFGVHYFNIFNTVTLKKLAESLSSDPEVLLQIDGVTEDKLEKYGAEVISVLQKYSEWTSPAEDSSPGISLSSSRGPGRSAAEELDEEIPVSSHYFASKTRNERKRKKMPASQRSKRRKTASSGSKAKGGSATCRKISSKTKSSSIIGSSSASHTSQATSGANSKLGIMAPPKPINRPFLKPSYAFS

Question: For `Nc1nc(N)c2nc(CNc3ccc(C(=O)N[C@@H](CCC(=O)O)C(=O)O)cc3)cnc2n1`, which Potency is on record?
Answer: 20 µM (active)

— ChEMBL document CHEMBL1201862, “PubChem BioAssay data set” (2004)
